In the library only some 19% were active in any assay of this set; here they are far more common.
IL1B secr inh: inhibitors of inflammasome signaling (IL-1 beta secretion); THP-1 LPS/ATP IL-1B secretion, AlphaLISA, 16 h; hits give low values; activity change, % at 57.5 µM; hit rate 4.7% among 360,000; in the data active means activity change below about -50%; inconclusive means mostly about -30% to -49%
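Secreted IL-1B measured by AlphaLISA bead assay after 16 h compound exposure of THP-1 cells; compounds (final up to 57.5 uM) added 1 h before LPS (250 ng/mL) and ATP (1.25 mM) stimulation; lower signal means less secretion.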
HT1080 IDH1KD tx: kills HT-1080 cells with IDH1 knockdown; AID 686971; hit rate 2% among 360,000; HT-1080 IDH1 knockdown viability, ATP luminescence, 48 h; Potency, µM (doses to about 46.1 µM), actives largely listed as cytotoxic
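Assay cells: HT-1080 with IDH1 knockdown, 750 per well, RPMI/5% FBS. Exposure: 48 h at 37 °C following 2 h pre-incubation. Read: CellTiter-Glo luminescence; fitted concentration-response, curve class assigned.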
HT1080-NT tox: kills 2HG-producing HT-1080-NT fibrosarcoma cells. HT-1080-NT fibrosarcoma viability, CellTiter-Glo ATP luminescence, 48 h. Potency, µM (highest dose often 46.1 µM), usual class: cytotoxic. hit rate 1.6% among 360,000;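 further: NT is the 2HG producing partner of a matched IDH1 knockdown line; nearly all actives have a fitted effect of over 55% in size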
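750 cells/well, RPMI + 5% FBS; 2 h settle, compound pin-transfer, 48 h at 37 degrees C. CellTiter-Glo 10 min RT, luminescence. Normalized to DMSO and media-only wells.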
TDP1 cell noCPT: qHTS for Inhibitors of human tyrosyl-DNA phosphodiesterase 1 (TDP1): qHTS in cells in absence of CPT; AID 686978, 2013; hit rate 15% among 420,000; Potency, µM (highest dose often 46.2 µM), usual class: inhibitors; DT40 Tdp1-/- hTDP1 cells, no CPT, ATP luminescence, 48 h; further: nearly all actives have a fitted effect of over 55% in size
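DT40 Tdp1-/-;hTDP1 cells, no CPT (DMSO vehicle only), 400 cells/well; compounds pin-transferred; ≥48 hr, 37 °C; CellTiter-Glo 30 min RT dark, luminescence read.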
DT40 TDP1 CPT: DT40-hTDP1 cell growth loss with CPT; chicken DT40 Tdp1-/-;hTDP1 cells + 20 nM CPT, ATP luminescence, 48 h; Potency, µM (titrated, usually from 46.2 µM), most hits filed as inhibitors; hit rate 12% among 420,000; further: nearly all actives have a fitted effect of over 55% in size
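Chicken DT40 Tdp1-/- cells complemented with human TDP1, 400 cells/well, exposed to compounds plus 20 nM camptothecin for at least 48 h at 37 C; viability read as ATP content by CellTiter-Glo luminescence.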
Of the large screens only hits and unclear results are named; the others gave an inactive call; ! = not confirmed by another sample. Unless noted, the call rests on the fitted dose curve; in most records, active means well fitted curve in the direction sought with a large enough effect; inconclusive means small, poorly fitted or top-dose-only effect, or another doubt; inactive means no such curve, though single readings can be large; an effect the other way counts as inactive or inconclusive.

COCCNC(=O)C(C#N)c1nc2ccccc2nc1N1CCCCCC1 (centres undefined)	IL1B secr inh -71
CN(c1ccc(F)cc1)S(=O)(=O)c1ccc(Cl)c(C(=O)NC2(C)CCS(=O)(=O)C2)c1 (centres undefined)	TDP1 cell noCPT inconclusive
CNC(=S)N1N=C(c2ccc(C)cc2)CC1c1ccc(Br)cc1 (centres undefined)	IL1B secr inh inconclusive, HT1080 IDH1KD tx inconclusive, TDP1 cell noCPT 7.31µM, DT40 TDP1 CPT 10.3µM
CCc1ccc(C(O)c2ncc(-c3cccc(C(F)(F)F)c3)[nH]2)cc1 (centres undefined)	HT1080 IDH1KD tx inconclusive, HT1080-NT tox 23µM, TDP1 cell noCPT 23µM, DT40 TDP1 CPT inconclusive
Cn1c(SCC(=O)N2CCCC2)nc2ccccc21	none
COc1ccccc1N(C)S(=O)(=O)c1ccc(Cl)c(C(=O)NCCCN2CCOCC2)c1	none
Cc1cccc(OCCC(=O)Nc2c(C)n(C)n(-c3ccccc3)c2=O)c1	none
O=[N+]([O-])c1cccc(COc2cccc(CN3CCCCC3)c2)c1	none
CCC(C(=O)NC1CCCC1)N(C(=O)c1snc(C(N)=O)c1N)c1ccc(OC)c(OC)c1 (centres undefined)	none
COc1ccc(C2=NN(C(=O)c3cccs3)C(O)(C(F)(F)F)C2)cc1 (centres undefined)	IL1B secr inh -52, TDP1 cell noCPT 16µM, DT40 TDP1 CPT inconclusive
Cc1ccc(C)c(N2CCN(C(=O)CCC(=O)N3CCOc4ccc(Cl)cc43)CC2)c1	HT1080 IDH1KD tx inconclusive, HT1080-NT tox inconclusive, TDP1 cell noCPT 26µM, DT40 TDP1 CPT 15µM
CCCCCCCCN1C(=O)[C@H](CC(=O)NCc2cccs2)C[C@@]2(C(=O)OC)CC(C)(C)CC=C12	IL1B secr inh inconclusive, HT1080 IDH1KD tx inconclusive, HT1080-NT tox inconclusive, TDP1 cell noCPT 8.2µM, DT40 TDP1 CPT 15µM
COC(=O)c1ccccc1NC(=O)CN1CCC(n2nnc3cc(C(F)(F)F)ccc32)CC1	none
O=S(=O)(c1ccc(Br)s1)N1CCN(c2ccccc2)CC1	IL1B secr inh inconclusive
C=CCNc1nc(NCCNC(C)=O)c2sc(-c3ccccc3)cc2n1	HT1080-NT tox inconclusive, TDP1 cell noCPT inconclusive, DT40 TDP1 CPT inconclusive
Cc1ccccc1-n1c(SCC(=O)c2cc(C)n(C)c2C)nnc1-c1ccncc1	TDP1 cell noCPT inconclusive, DT40 TDP1 CPT inconclusive
Cc1cc(C)n(C(C)CC(=O)Nc2ccc(Cl)cc2C)n1 (centres undefined)	TDP1 cell noCPT inconclusive (no result: IL1B secr inh, HT1080 IDH1KD tx, HT1080-NT tox)
Cc1nc(Nc2nc3ccccc3o2)nc2c1CCC2	TDP1 cell noCPT 21µM, DT40 TDP1 CPT inconclusive
COc1cccc(CN(C)C(=O)c2ccc(OCC(=O)Nc3cccc(C(F)(F)F)c3)c(OC)c2)c1	IL1B secr inh -62, HT1080 IDH1KD tx inconclusive, HT1080-NT tox inconclusive, TDP1 cell noCPT 9.2µM, DT40 TDP1 CPT 10µM
C#CCN1C(=O)C(O)(CC(=O)c2ccc3c(c2)OCCO3)c2ccccc21 (centres undefined)	TDP1 cell noCPT 23µM, DT40 TDP1 CPT inconclusive
COc1ccc(N2CCN(S(=O)(=O)c3ccc(OC)c(-c4noc(C)n4)c3)CC2)cc1	none (no result: IL1B secr inh, HT1080 IDH1KD tx, HT1080-NT tox)
Cc1nn(C(C)C(=O)NC2CCCCCC2)c(=O)c2nn(-c3ccccc3)c(C)c12 (centres undefined)	none
Cn1cccc1C1CCCN1CC(=O)Nc1ccc(F)c(F)c1F (centres undefined)	DT40 TDP1 CPT inconclusive
CCCCOc1ccc(C(=O)NCC(=O)OCCCOC(=O)CNC(=O)c2ccc(OCCCC)cc2)cc1	DT40 TDP1 CPT inconclusive
Fc1ccc(N2CCN(Cc3ccc4c(c3)CN(Cc3cccn3-c3cccnc3)CCO4)CC2)cc1	TDP1 cell noCPT 20.6µM, DT40 TDP1 CPT inconclusive (no result: IL1B secr inh, HT1080 IDH1KD tx, HT1080-NT tox)
O=[N+]([O-])c1ccc(N/N=C/c2sc(N3CCOCC3)nc2-c2ccccc2)c(S(=O)(=O)Nc2ccccc2Cl)c1	TDP1 cell noCPT 1.8µM, DT40 TDP1 CPT 3.3µM
OC1(C(F)(F)F)CC(c2ccc3ccccc3c2)=NO1 (centres undefined)	none
Cc1ccc2c(c1)COc1c3ccc(C(=O)N4CCCCC4)cc3nn1-2	TDP1 cell noCPT 26µM, DT40 TDP1 CPT 21µM
COc1ccc(N2C[C@H](CSC)[C@@H](CC(=O)Nc3ccc(Br)cc3)C2=O)cc1	TDP1 cell noCPT 20.6µM, DT40 TDP1 CPT inconclusive
O=C(Nc1cccc(S(=O)(=O)c2cccc(NC(=O)c3ccco3)c2)c1)c1ccco1	HT1080-NT tox inconclusive, TDP1 cell noCPT 13µM, DT40 TDP1 CPT inconclusive
CCCCCC(=O)N1CCN(c2ccc(C(C)=O)cc2F)CC1	TDP1 cell noCPT 21µM, DT40 TDP1 CPT 15µM
C[C@H](NC(=O)C1CCN(C(=O)[C@H](Cc2ccccc2)NC(=O)OC(C)(C)C)CC1)C(=O)O	none
Cc1ccc(CN2CCN(/N=C/c3cccn3C)CC2)c(C)c1	TDP1 cell noCPT 23µM, DT40 TDP1 CPT 23µM
Cc1cc(NCCCN(C)C)n2nc(-c3cccs3)cc2n1	IL1B secr inh -109, TDP1 cell noCPT inconclusive
COc1ccc(C(=O)C2CCCN(Cc3cccn3-c3cccnc3)C2)cc1OC (centres undefined)	TDP1 cell noCPT 15µM, DT40 TDP1 CPT 16µM
CC(C)Cn1cnc2c(SCc3ccccc3)nc(N)nc21	IL1B secr inh -50.5, TDP1 cell noCPT inconclusive
COCCCNC(=S)N1CCC(NC(=O)c2ccco2)CC1	none
COc1ccccc1N1CCN(C(=O)C2CCN(S(=O)(=O)c3ccccc3F)CC2)CC1	TDP1 cell noCPT 23µM, DT40 TDP1 CPT inconclusive
C=CCn1c(=O)/c(=C/c2ccc(Cl)cc2)s/c1=C(\C#N)c1nnc2n1CCCCC2	IL1B secr inh -79, TDP1 cell noCPT 6.5µM, DT40 TDP1 CPT 21µM
O=C(NC1CCCC1)C(c1cccnc1)N(CCc1ccccc1)C(=O)c1ccco1 (centres undefined)	none
CCOC(=O)c1coc(C(=O)OCC)c1C(=O)OCC	none
COc1ccc(NC(=O)C#Cc2ccccc2)cc1	HT1080 IDH1KD tx inconclusive, HT1080-NT tox inconclusive, TDP1 cell noCPT 10µM, DT40 TDP1 CPT 21µM (no result: IL1B secr inh)
CCC(=O)N1c2ccccc2CC1C(=O)NCc1cccc(OC)c1OC (centres undefined)	DT40 TDP1 CPT inconclusive (no result: IL1B secr inh, HT1080 IDH1KD tx, HT1080-NT tox)
Cc1sc(C(C2C(=O)CC(C)(C)CC2=O)C2C(=O)CC(C)(C)CC2=O)cc1[N+](=O)[O-]	IL1B secr inh -93.6, TDP1 cell noCPT 23.1µM, DT40 TDP1 CPT inconclusive
CC(C)Oc1cccc(C(=O)C2CCCN(C(=O)c3cc(C(F)(F)F)[nH]n3)C2)c1 (centres undefined)	IL1B secr inh -54, TDP1 cell noCPT inconclusive, DT40 TDP1 CPT inconclusive
